# From PubChem BioAssay
# Sampled rows, rich in hits. Any-hit rate of the full collection: about 9.5%.
# Pf growth 48h = inhibits P. falciparum growth in the first generation, 48 h; P. falciparum luciferase growth in erythrocytes, 48 h; 5.9% of 310,000 active; AID 504832; Potency, µM (highest dose often 28.7 µM), actives largely listed as inhibitors; active = well fitted inhibition curve with a large enough effect; inconclusive = small, poorly fitted or top-dose-only effect, or another doubt; inactive = no such curve, though single readings can be large or run the other way
#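 Erythrocytes infected with P. falciparum carrying an integrated firefly luciferase reporter (2% hematocrit, 0.1% parasitemia final) were exposed to compounds in RPMI 1640 with 0.5% Albumax at 37 C, 5% CO2. Growth inhibition was scored as reduced luminescence.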
# NS1 inh = inhibitors of influenza NS1 protein function; Potency, µM (top dose mostly 46.1 µM); 0.4% of 270,000 active; note: actives are rising curves; nearly all actives have a fitted effect of over 50% in size
#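 Compounds were scored for reversing the slow growth caused by influenza A NS1 in S. cerevisiae, measured by optical density at 600 nm. Assay medium contained 2% galactose at pH 6.0; NS1-free yeast of the same strain were the positive control.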
# Pf growth 96h = P. falciparum growth inhibition at 96 hours; P. falciparum luciferase reporter growth, 96 h; Potency, µM (highest dose often 28.7 µM), most hits filed as inhibitors; 6.9% of 320,000 active; active = well fitted inhibition curve with a large enough effect; inconclusive = small, poorly fitted or top-dose-only effect, or another doubt; inactive = no such curve, though single readings can be large or run the other way
#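 Two-generation exposure (96 h) targets delayed-death phenotype. Reporter parasites carrying integrated firefly luciferase, in red cells at 2% hematocrit and 0.05% parasitemia final, kept at 37 C, 5% CO2; luminescence loss indicates inhibition.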
# SARS PLP yeast = inhibitors of SARS-CoV papain-like protease in yeast | S. cerevisiae expressing SARS-CoV PLpro, growth rescue | Potency, µM (doses to about 32.9 µM), most hits filed as activators | 0.19% of 330,000 active; note: nearly all actives have a fitted effect of over 55% in size
# RE007 growth inh = less growth of the S. pombe RE007 Vpr strain | S. pombe RE007 Vpr strain, BacTiter-Glo ATP luminescence, 24 h | Potency, µM (titrated, usually from 92.2 µM), most hits filed as inhibitors | 0.21% of 360,000 active | AID 651644; active = well fitted falling curve with a large enough effect; inconclusive = small, poorly fitted or top-dose-only effect; inactive = no such curve, though single readings can be large or run the other way; note: nearly all actives have a fitted effect of over 50% in size
#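 Fission yeast strain RE007, carrying one chromosomally integrated HIV-1 vpr copy, was seeded at OD 0.01 in PMG+AL medium with 23 nL pinned compound. After 24 h at 30 °C and 99% humidity, viability was read by BacTiter-Glo luminescence.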
# Hits are given with their value; i = inactive; ? = inconclusive; nt = no result shown; [ ] = dose if it differs, or a comment. Unless noted, calls come from the whole dose curve.
SMILES,Pf growth 48h,NS1 inh,Pf growth 96h,SARS PLP yeast,RE007 growth inh
CCCCSCCCNC(=O)c1cn(C)c2ccc(S(=O)(=O)N3CCCC3)cc2c1=O,?,i,10.4µM,i,i
CC(=O)N1CCC(C(=O)OCc2ccccc2F)(c2ccccc2)CC1,i,i,i,i,i
COc1cc(CN2C[C@@H](CO)O[C@@H](n3cnc4c(N5CCN(C)CC5)ncnc43)C2)cc(OC)c1OC,nt,nt,nt,nt,i
COc1ccccc1C(=O)NCCOc1ccc(C(C)(C)C)cc1,?,i,15µM,i,i
O=C(NCc1ccc(OC(F)(F)F)cc1)C1CC2Cn3c(nc4ccccc43)C2N1c1ccccc1 (stereo unspecified),i,i,i,i,i
Cc1cccc2sc(N(CCCN(C)C)C(=O)c3ccc(S(=O)(=O)N4CCc5ccccc5C4)cc3)nc12,9.3µM,i,?,i,i
COc1ccc(S(=O)(=O)N(C)CC(=O)N2CCN(c3ccc(F)cc3)CC2)cc1OC,i,i,nt,i,i
COCC(C)OC(=O)C(C#N)c1nc2ccccc2nc1N1CCN(Cc2ccccc2)CC1 (stereo unspecified),nt,i,?,i,i
COc1ccc(CCN(C)Cc2ccc(OC)c(OCc3ccccc3)c2)cc1OC,?,i,10µM,i,i
CCN(CC)CCNC(=O)CCCCn1c(=S)[nH]c2c([nH]c3ccc(OC)cc32)c1=O,9.3µM,i,?,i,i
Cc1cc(C(=O)CCl)c(C)n1-c1c(C)n(C)n(-c2ccccc2)c1=O,8.3µM,i,6.6µM,i,i
O=C(c1ccc(F)cc1)N1CCN(c2cc(=O)[nH]nc2-c2ccccc2)CC1,?,i,?,i,i
CCN(CC)S(=O)(=O)c1ccc(NC(=O)CN(c2cccc(C)c2)S(C)(=O)=O)cc1,?,i,?,i,i
COc1ccc(CCCNC(=O)C2(C)Cc3c(-c4ccc(C(N)=O)cc4)ccnc3O2)cc1 (stereo unspecified),nt,nt,nt,nt,i[18.4 µM]
COc1ccc(C(=O)/C=C2\Sc3ccccc3N2C)cc1,i,i,i,i,i
COc1ccc(Cc2c(C3CCCCC3)nc3cc(C)c(Br)c(C)n23)c(C)c1,nt,nt,nt,nt,i
COc1ccc(Nc2c(-c3ccco3)nc3cccc(C)n23)cc1,i,nt,2.62µM,i,i
S=c1[nH]nc(-c2cccc(Cl)c2)n1/N=C/c1ccc(-c2ccccc2Br)o1,10µM,i,?,i,i
CCCC(c1nnnn1C(C)(C)C)N1CCN(C(=O)c2ccco2)CC1 (stereo unspecified),i,i,i,i,i
CC(C(=O)NC(C)(C)C)N(C(=O)CS(=O)CC(=O)Nc1ccc(F)cc1)C1CCCC1 (stereo unspecified),i,i,i,i,i
Cc1cc(C)c(S(=O)(=O)N2CCN=C2c2ccccc2)cc1C,nt,i,?,i,i
O=C1NC(=S)N/C1=C/c1ccc2c(c1)OCO2,i,i,i,i,i
O=C(NCCCN1CCCC1)c1ccc(CS(=O)(=O)c2ccc(Br)cc2)o1,nt,i,?,i,i
Cc1cccc(-n2nc3c(c2NC(=O)c2ccc(S(=O)(=O)N4CCOCC4)cc2)CSC3)c1C,12µM,i,i,i,i
CC(=O)N1c2ccc(S(=O)(=O)NCCC(=O)Nc3ccc(F)cc3)cc2CC1C (stereo unspecified),?,i,i,i,i
SMILES,Pf growth 48h,NS1 inh,Pf growth 96h,SARS PLP yeast,RE007 growth inh
OCCN1CCN(c2ncnc3c2sc2nc(N4CCOCC4)c4c(c23)CCC4)CC1,13µM,i,i,i,i
Cc1ccc2nc(C(=O)N3CCc4c([nH]c5ccccc45)C3c3ccccn3)cn2c1 (stereo unspecified),i,i,9.3µM,i,i
CCN1CCN(c2c(/C=C3\SC(=S)N(Cc4ccco4)C3=O)c(C)c(C#N)c(=O)n2C)CC1,2.3µM,i,?,i,i
CC1=C(C(=O)OC(C)(C)C)C(c2ccco2)C(C#N)=C(N)O1 (stereo unspecified),i,i,2.1µM,i,i
C[C@H](O)[C@@H]1CN2CCc3c([nH]c4ccccc34)[C@@H]2C[C@@H]1N(C)C(=S)Nc1ccc(C#N)cc1,nt,nt,nt,nt,i
CC(NC(=O)Nc1nnc(C(F)(F)F)s1)(C(F)(F)F)C(F)(F)F,3.3µM,i,i,i,i
c1ccc(-c2nnc(-c3ccccc3)o2)cc1,i,i,i,i,?
COc1ccc(-n2c(C)cc(C(=O)CCl)c2C)cc1,i,i,?,i,i
CC(=O)Nc1ccc(S(=O)(=O)NN=c2sc3ccccc3n2C)cc1N,nt,nt,nt,nt,i
CC1CCCN(CCCN2C(=O)C3C(C(=O)Nc4cccc(Cl)c4)C4C=CC3(O4)C2C(=O)NC2CCCCC2)C1 (stereo unspecified),?,i,i,i,i
Cc1cccc(C)c1OCC(=O)Nc1cc(Cl)ccc1-n1cncn1,13µM,nt,13µM,nt,i
C=CC(C)(C)c1[nH]cnc1/C=C1\NC(=O)C(C(C)C)NC1=O (stereo unspecified),?,i,2.1µM,i,i
CCOC(=O)N1CCC(NC(=O)c2cc3c(-c4ccc(OC)c(OC)c4)nn(C)c3s2)CC1,?,i,9.3µM,i,i
CCn1c(=O)n(CC(=O)Nc2cccc(OC)c2)c(=O)c2ccccc21,i,i,i,i,i
N#Cc1ccccc1Sc1ccccc1C(=O)OCC(N)=O,i,nt,i,i,i
CCc1ccc2[nH]c(=O)c(CN(Cc3ccccc3OC)C(=O)Nc3ccccc3OC)cc2c1,11.7µM,i,nt,i,i
COc1ccc(CCN2C(=O)CSC2=Nc2ccc(C(C)C)cc2)cc1OC,10.4µM,i,?,i,i
O=C1N/C(=N\N=C\c2cccnc2)SC1Cc1ccc(SC(F)F)cc1 (stereo unspecified),3.3µM,i,nt,i,i
COC(=O)c1ccc(NC(=O)CCCCCn2nnc3ccccc3c2=O)cc1,5.2µM,i,3.3µM,i,i
Oc1ccc(N=Nc2ccccc2C(F)(F)F)c2cccnc12,1.5µM,i,0.93µM,i,nt
CCO[C@@H]1OC(C(=O)N2CCN(Cc3ccccc3)CC2)=C[C@H](c2coc3ccccc3c2=O)[C@H]1CCCO,?,i,5.2µM,i,i
N[C@H](Cc1ccc2oc3cc(=O)c4ccccc4c-3nc2c1)C(=O)O,nt,i,nt,nt,nt
CCOC(CCNC(=O)CCC(=O)Nc1ccc2nc(N3CCN(C)CC3)cc(C)c2c1)OCC,i,i,?,i,i
CCOC(=O)c1c(NC(=O)Cn2nc(C(F)(F)F)cc2C)sc(C)c1C,i,i,i,?,i
O=[N+]([O-])c1ccc(-c2cnc(SC(c3ccccc3)c3ccccc3)[nH]2)cc1,?,i,7.4µM,i,i
SMILES,Pf growth 48h,NS1 inh,Pf growth 96h,SARS PLP yeast,RE007 growth inh
CN(C)c1ccc(-c2ccnc3c2CC(C)(C(=O)NCCC(F)(F)F)O3)cc1 (stereo unspecified),nt,nt,nt,nt,i
O=C(NC(=S)NNS(=O)(=O)c1ccccc1)c1ccc([N+](=O)[O-])cc1,i,i,?,i,?
Cc1ccc(C(=O)CNc2nc3c(c(=O)[nH]c(=O)n3C)n2Cc2ccccc2)cc1,13.1µM,i,9.28µM,i,i
O=C(NNc1nc(-c2ccccc2)c2cc(Br)ccc2n1)c1ccc(S(=O)(=O)N2CCCCC2)cc1,i,?,i,i,i
Cc1ccc(Nc2nnc(SC/C(O)=C(\C#N)c3nc4ccccc4[nH]3)s2)c(C)c1,?,i,?,i,i
Cc1ccc(OCC(=O)NCCO)cc1C,nt,?,1.3µM,i,i
CNC(=O)C[C@H]1C(=O)N(Cc2ccccc2)C[C@@H]1Cc1ccccc1,nt,nt,nt,nt,i
CCCC(=O)Nc1cc(C)cn(Cc2c(F)cccc2Cl)c1=O,i,i,?,i,i
